Test results as given in the supplement of paper PMC6555819.

System: LXRa homodimer (NR concentration 270 nM)
Assay: PBM binding z-score (relative to random genomic background probes); higher = stronger binding; sequences stand for … in GC…GCGATTGACAGCGTAGAATGAAGG
Outline: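 Custom Agilent 4×180K protein-binding microarrays carried double-stranded probes. Their 34-nt variable regions held direct-repeat seeds, single-nucleotide variants, half-site ablations and random human genomic background sequences. Arrays were incubated 1 h with ligand-free nuclear receptor dimers in PBS pH 7.4, 2% milk, 0.02% Triton X-100, 1 mM DTT, 0.2 mg/mL BSA and 0.4 mg/ml salmon testes DNA. Antibodies against each partner (one per run) detected binding, and scanned fluorescence was regression-normalized. Binding z-scores use random background probes as reference.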

Row | Sequence | PBM binding z-score
1 | AATACTGGGTCATCGTAGGCCAGAGTACGCACAG | 1.07
2 | CAGCCTAGGTCAGGGCCGGTATAGGAGGAACGTT | -0.703
3 | TAGCCTAGTTCATTGGGCCAGTATAGTACGCATC | -0.141
4 | ATCGAAAGGTCGAAGTGAGTATAGAGAAAGGGAA | 0.221
5 | GCTAGTTGGTCAGTAACAGGTCACACACCGGTCG | 1.48
6 | GCTAGTTGTTCAGTAAAAGGTCACACACCGGTCG | 4.24
7 | CCGACTGAGGCATAAGGTTACCATAAGCCAGCCC | -0.182
8 | GATACAGGGTCAGCTAAAGGCCAGAGTATGGAAA | -0.339
9 | CCGACTGGAGCAAAGGTTACCATACTCAGTACGA | 0.0439
10 | CGTCCAAGGTCAGAGAGGTCAGTGGATGCCGAGT | 3.43
11 | ACTAGTTGGTCAGCTGAGGTCACCCACAATTCGG | 2.1
12 | ATCTCTTGGTAAAGTTCAGTGAAAGATCGATAGA | 1.65
13 | CAAACTAGGTCAAGAGGTCGAAGTCCGCTTCCCG | 1.22
14 | TAGTCTAGGTCATGCGGGCCAGTATAGTGTCGGC | 1.36
15 | CCCACTGGGCCAAAGGTCATTGATTCCAATGCTC | 4.26
16 | ACTAGCAGGCCAAGTTTGGGTCACTCTAACAAAG | -0.399
17 | CATACAGGGTCAGCTAGTCCAGAGTAGGGACGGC | -0.017
18 | GCTGCTAGGTCAAATGATGGTCAGCTAAAGCTCG | 0.405
19 | TGAAAGAGGTTAAAGATCAGGGAACGTGGCGTCG | 0.208
20 | AGAACGAGGGCAATGAATTGATAGCACGGGTGGC | -0.259

Row | Sequence | PBM binding z-score
21 | ATATGTGGGTTACATCCGGGTCATTCAGGCTATG | 1.26
22 | ATACCAGGGTGATCGTGAGGTCGTTGATACTAAC | 0.904
23 | TCTAGCAGGCCAGACGGTCACTCAAGAGGTACGG | -0.491
24 | ACTATTAGTTGAAACGAGGGCAACCGATAGGTTG | 0.126
25 | GCTGCTAGGTCAACTGATAGTCAGCTAAAGCTCG | -0.18
26 | GCTAGCGGGCCATTTGGGTCACTCAATGACGGGC | -0.975
27 | CCGACTGGGGCTTAAGGTTACCATAAGCCAGCCC | -0.512
28 | CGAACGAGGGCATGTGTTGATAGCAAATGCCGAT | -0.286
29 | CAAACTAGGTCAAGGGTCAAAGTCGAGCCAACCA | 2.34
30 | AGAACGAGGGCAATGAGTTGATAGAACGGGTGGC | -0.321
31 | ATCTCTATGTAAAGTTCAGTGAAAGATCGATAGA | 1.66
32 | GCTTGTAGATCAAGGTTAAGAAAGACTAAGCTAA | -0.55
33 | GCTATTAGTTGAAGGGGCAACCGAATGATTCTCG | -0.118
34 | AGTCAAAGTTCACTAGGTACCGTAAGATTCAGCT | 3.18
35 | TAGCCTAGGTCAGATCGGGCCTGTATACGCTATA | -0.411
36 | TCATATAGGTAAAGGTGTAAGTCGAACGATATGA | -0.224
37 | GCGACTGGGGCATCAGCAGGTTACCATAACTTAA | 0.0275
38 | GCAGACAGGTGAAACGCAGGTAAATCAGGGTGGC | -0.519
39 | CAAACTAGGTCACCGGAAGGTCAAAGTCCGCATG | 5.16
40 | ACTATTAGTTGACTTAGGGTAACCGATACGACGC | 1.21
